Here are results for six compounds from PubChem BioAssay (EPA / NIEHS).

Read-out in assay [1]: Interleukin-8 (IL8), CXCL8 (gene 3576)
Nature of the assay: BSK_CASM3C_IL8: BioMAP Diversity Plus: CASM3C Assay for Interleukin-8 (IL8) Biomarker Activity (AID 2283042).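 Note: IL-8 protein level quantified by ELISA.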 The following applies: primary human coronary artery smooth muscle cells; actives raise or lower the signal.

Read-out in assay [2]: Human Leukocyte Antigen - DR isotype (HLADR), HLA-DRA (gene 3122)
Nature of the assay: BSK_CASM3C_HLADR: BioMAP Diversity Plus: CASM3C Assay for Human Leukocyte Antigen - DR isotype (HLADR) Biomarker Activity (AID 2283043).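 Note: cell-surface HLA-DR protein level quantified by ELISA.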 The following applies: primary human coronary artery smooth muscle cells; actives raise or lower the signal.

Read-out in assay [3]: Macrophage colony-stimulating factor (MCSF), CSF1 (gene 1435)
Nature of the assay: BSK_CASM3C_MCSF: BioMAP Diversity Plus: CASM3C Assay for Macrophage colony-stimulating factor (MCSF) Biomarker Activity (AID 2283044).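 Note: M-CSF protein amount quantified by ELISA after 24 h exposure.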 As to conditions: primary human coronary artery smooth muscle cells; actives raise or lower the signal.

Read-out in assay [4]: Low-density lipoprotein receptor (LDLR), LDLR (gene 3949)
Nature of the assay: BSK_CASM3C_LDLR: BioMAP Diversity Plus: CASM3C Assay for Low-density lipoprotein receptor (LDLR) Biomarker Activity (AID 2283045).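 Note: LDLR protein level on the cell surface quantified by ELISA.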 The following applies: primary human coronary artery smooth muscle cells; actives raise or lower the signal.

Read-out in assay [5]: Monocyte Chemoattractant Protein-1 (MCP1), CCL2 (gene 6347)
Nature of the assay: BSK_CASM3C_MCP1: BioMAP Diversity Plus: CASM3C Assay for Monocyte Chemoattractant Protein-1 (MCP1) Biomarker Activity (AID 2283046).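 Note: MCP-1 level quantified by ELISA 24 h after dosing.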 As to conditions: primary human coronary artery smooth muscle cells; actives raise or lower the signal.

Assay [6] in a line: BSK_CASM3C_Proliferation: Cell Proliferation Assessment in the BioMAP Diversity Plus: CASM3C Assay (AID 2283047).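 Note: sulforhodamine B total protein stain as relative cell number at 560 nm; sub-confluent cells exposed 48 h before staining; fitted both ways against DMSO so gain or loss of cell number.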 As to conditions: primary human coronary artery smooth muscle cells.
Read-out in assay [7]: Monokine induced gamma interferon (MIG), CXCL9 (gene 4283)
Nature of the assay: BSK_CASM3C_MIG: BioMAP Diversity Plus: CASM3C Assay for Monokine induced gamma interferon (MIG) Biomarker Activity (AID 2283048).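 Note: MIG protein level measured by ELISA.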 As to conditions: primary human coronary artery smooth muscle cells; actives raise or lower the signal.

Read-out in assay [8]: serum amyloid A (SAA), SAA1 (gene 6288)
Nature of the assay: BSK_CASM3C_SAA: BioMAP Diversity Plus: CASM3C Assay for serum amyloid A (SAA) Biomarker Activity (AID 2283049).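 Note: SAA protein level quantified by ELISA.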 The following applies: primary human coronary artery smooth muscle cells; actives raise or lower the signal.

Assay [9] can be described thus: BSK_CASM3C_SRB: Viability Assessment in the BioMAP Diversity Plus: CASM3C Assay (AID 2283050).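 Note: total protein by SRB staining as cytotoxicity measure in parallel cultures; cells exposed to compound for 24 h.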 As to conditions: primary human coronary artery smooth muscle cells.
Read-out in assay [10]: Thrombomodulin, THBD (gene 7056)
Nature of the assay: BSK_CASM3C_Thrombomodulin: BioMAP Diversity Plus: CASM3C Assay for Thrombomodulin Biomarker Activity (AID 2283051).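 Note: thrombomodulin protein level measured by ELISA 24 h after dosing.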 As to conditions: primary human coronary artery smooth muscle cells; actives raise or lower the signal.

Read-out in assay [11]: Tissue Factor, F3 (gene 2152)
Nature of the assay: BSK_CASM3C_TissueFactor: BioMAP Diversity Plus: CASM3C Assay for Tissue Factor Biomarker Activity (AID 2283052).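 Note: cell surface tissue factor protein level read by ELISA.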 As to conditions: primary human coronary artery smooth muscle cells; actives raise or lower the signal.

Read-out in assay [12]: Interferon-gamma inducible Protein 10 (IP10), CXCL10 (gene 3627)
Nature of the assay: BSK_hDFCGF_IP10: BioMAP Diversity Plus: hDFCGF Assay for Interferon-gamma inducible Protein 10 (IP10) Biomarker Activity (AID 2283053). As to conditions: primary human foreskin fibroblasts; actives raise or lower the signal. In a few lines: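 ELISA read-out of IP-10 (CXCL10) from primary human skin fibroblasts, 24 h after compound addition. Gain or loss of signal versus DMSO baseline, bidirectional curve fitting.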

Read-out in assay [13]: Urokinase-type plasminogen activator receptor (uPAR), PLAUR (gene 5329)
Nature of the assay: BSK_CASM3C_uPAR: BioMAP Diversity Plus: CASM3C Assay for Urokinase-type plasminogen activator receptor (uPAR) Biomarker Activity (AID 2283054).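 Note: cell-surface uPAR protein level quantified by ELISA.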 The following applies: primary human coronary artery smooth muscle cells; actives raise or lower the signal.

Read-out in assay [14]: Vascular cell adhesion molecule 1 (VCAM1), VCAM1 (gene 7412)
Nature of the assay: BSK_CASM3C_VCAM1: BioMAP Diversity Plus: CASM3C Assay for Vascular cell adhesion molecule 1 (VCAM1) Biomarker Activity (AID 2283055).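 Note: VCAM-1 protein level quantified by ELISA on the cells.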 As to conditions: primary human coronary artery smooth muscle cells; actives raise or lower the signal.

Read-out in assay [15]: Collagen III, COL3A1 (gene 1281)
Nature of the assay: BSK_hDFCGF_CollagenIII: BioMAP Diversity Plus: hDFCGF Assay for Collagen III Biomarker Activity (AID 2283056). As to conditions: primary human foreskin fibroblasts; actives raise or lower the signal. In a few lines:
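ELISA read-out of collagen III from human skin fibroblast cultures sampled 24 h post-dosing. Values were derived by bidirectional fitting relative to the DMSO vehicle control.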

Read-out in assay [16]: Epidermal growth factor receptor (EGFR), EGFR (gene 1956)
Nature of the assay: BSK_hDFCGF_EGFR: BioMAP Diversity Plus: hDFCGF Assay for Epidermal growth factor receptor (EGFR) Biomarker Activity (AID 2283057). As to conditions: primary human foreskin fibroblasts; actives raise or lower the signal. In a few lines: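 ELISA readout of EGFR on human dermal fibroblasts (primary foreskin cells), 24 h post-dosing; bidirectional curve fit vs DMSO baseline, gain or loss of signal scored.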

Read-out in assay [17]: Macrophage colony-stimulating factor (MCSF), CSF1 (gene 1435)
Nature of the assay: BSK_hDFCGF_MCSF: BioMAP Diversity Plus: hDFCGF Assay for Macrophage colony-stimulating factor (MCSF) Biomarker Activity (AID 2283060). The following applies: primary human foreskin fibroblasts; actives raise or lower the signal. In a few lines: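 Primary human foreskin fibroblasts dosed with chemical; 24 h later, M-CSF quantified by ELISA; curves fitted in both directions vs DMSO negative control.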

The nature of assay [18]: BSK_hDFCGF_SRB: Viability Assessment in the BioMAP Diversity Plus: hDFCGF Assay (AID 2283061).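 Note: cells exposed to compound for 24 h before the read.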 The following applies: primary human foreskin fibroblasts. In a few lines:
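Readout is SRB absorbance at 560 nm, reflecting total protein in parallel cultures of human foreskin fibroblasts harvested 24 h after chemical dosing. Activity was fitted bidirectionally relative to DMSO.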

Assay [19] in a line: BSK_hDFCGF_Proliferation: Cell Proliferation Assessment in the BioMAP Diversity Plus: hDFCGF Assay (AID 2283059).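 Note: curves fitted for both rise and fall of signal versus DMSO baseline.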 The following applies: primary human foreskin fibroblasts. In a few lines: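 Primary human foreskin fibroblasts, sub-confluent; […]; 10% TCA fix, 0.1% SRB stain, A560 total protein. Gain/loss fitted bidirectionally vs DMSO control.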

Active and inactive are the calls of the source. Rule for the calls: active = hit-call score of the fitted dose curve at least 0.9, where 1 is the maximum; inactive = score below 0.9.

On to `OCCO`, for which the result in assay [1], in assay [2], in [3], in assay [4], in assay [5] and in assay [6] was inactive. Moreover, the result in assay [7], in [8], in [9], in assay [10], in assay [11] and in assay [12] was inactive. In addition, the result in assay [13], in assay [14], in assay [15], in assay [16], in assay [17] and in [18] was inactive.
Regarding `COCC(C)OCC(C)OCC(C)O` (centres undefined), the result in assay [1], in [2], in assay [3], in assay [4], in [5] and in [6] was inactive. Also, the result in assay [7], in assay [8], in assay [9], in assay [10], in assay [11] and in assay [12] was inactive. In addition, the outcome in assay [13], in assay [14], in assay [15], in [16] and in [18] was inactive.
For the compound `CN(C)c1ccc(C(=C2C=CC(=[N+](C)C)C=C2)c2ccc(N(C)C)cc2)cc1`, the AC50 is 5.56 µM (active) in assay [1]; 7.11 µM (active) in assay [2]; 6.36 µM (active) in assay [3]; 5.4 µM (active) in assay [4]; 1.07 µM (active) in [5]; 2.06 µM (active) in assay [6]. The AC50 in [7] is 8.07 µM (active); in [8], 0.822 µM (active); in assay [9], 7.66 µM (active); in assay [11], 1.49 µM (active); in assay [12] it was 4.07 µM (active); in assay [13], 1.54 µM (active). The AC50 in assay [14] is 8.39 µM (active); in assay [15], 0.148 µM (active); in assay [19], 1.39 µM (active); in [18], 2 µM (active). Moreover, the outcome in assay [10] and in assay [16] was inactive.
For the compound `CC(C)(C)c1cc(/C=C2\SC(N)=NC2=O)cc(C(C)(C)C)c1O`, the result in assay [1], in assay [11] and in assay [16] was inactive. Moreover, the AC50 is 20 µM (active) in assay [2]; 33.3 µM (active) in assay [3]; 29.1 µM (active) in assay [4]; 31.1 µM (active) in assay [5]; 29.1 µM (active) in assay [6]; 32 µM (active) in assay [7]. Also, the AC50 is 31.6 µM (active) in [8]; 30.7 µM (active) in [9]; 0.507 µM (active) in [10]; 31.9 µM (active) in assay [13]; 31.1 µM (active) in assay [14]; 6.83 µM (active) in assay [15]. Moreover, in [18], the AC50 was 20 µM (active).
`Cc1cc(F)ccc1-c1cc(N2CC[C@@H](O)[C@H]2CO)ncc1N(C)C(=O)C(C)(C)c1cc(C(F)(F)F)cc(C(F)(F)F)c1`: the AC50 in assay [1] is 27.8 µM (active); in assay [2], 26.5 µM (active); in assay [3] it was 26.1 µM (active); in assay [4] it was 24.4 µM (active); in assay [5] it was 31 µM (active); in [6], 28.3 µM (active). The AC50 in [7] was 30.1 µM (active); in assay [8], 31.7 µM (active); in assay [9], 29.2 µM (active); in assay [11] it was 22 µM (active); in [13], 31.1 µM (active); in assay [14], 25.4 µM (active). In addition, the AC50 in [15] was 24.1 µM (active); in assay [19] it was 10.9 µM (active); in [17] it was 11.1 µM (active); in assay [18], 15.7 µM (active). The outcome in assay [10] and in assay [16] was inactive.
With `CCCCOC(=O)CC(CC(=O)OCCCC)(OC(C)=O)C(=O)OCCCC`, the result in [1], in assay [2], in assay [3], in assay [4], in [5] and in [6] was inactive. Also, the result in assay [7], in assay [9], in [10], in assay [11], in assay [13] and in assay [14] was inactive. For the same compound, the result in assay [15], in [16], in [19] and in [18] was inactive. In addition, in [8], the AC50 is 20 µM (active).

The AC50 is the concentration giving half of the maximal activity seen.
